{"source": "PubChem BioAssay AID2501", "about": "(Southern Research Specialized Biocontainment Screening …, 2010)", "note": "The whole screen tested about 2,200 compounds, of which about 1,200 (55%) were called active. Cut-off not given; nearly all actives show IC50 up to about 92 µM. The set was probably picked from earlier hits. The list shows a part of the results."}
{"assay": "counter assay for TAg ATPase ADP read-out – biochemical, ADP-Hunter, fluorescence, counter-screen (AID 2501);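 further: purified T antigen ATPase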", "conditions": "series mostly up to 100 µM"}
{"smiles": "NS(=O)(=O)c1ccc(NC(=O)COC(=O)c2ccc(Cl)nc2)cc1", "IC50": "inactive"}
{"smiles": "O=[N+]([O-])c1ccc(S(=O)(=O)N2CCSC2c2ccco2)cc1", "note": "(centres undefined)", "IC50": "inactive"}
{"smiles": "CCN(CC)c1ccc(/C=N/N2CCOCC2)cc1", "IC50": "4.08 µM (active)"}
{"smiles": "COc1ccc(NCC(O)Cn2cnc3c2c(=O)n(C)c(=O)n3C)cc1", "note": "(centres undefined)", "IC50": "6.13 µM (active)"}
{"smiles": "O=C(Nc1ccc(O)cc1)/C(=C\\c1ccncc1)NC(=O)c1ccccc1", "IC50": "10.7 µM (active)"}
{"smiles": "CC(C)NC(=O)C1CCN(C2CCN(Cc3ccc4cccc(F)c4n3)CC2)CC1", "IC50": "inactive"}
{"smiles": "Cc1cccc(OCC(=O)NC(=S)NNC(=O)c2ccncc2)c1", "IC50": "inactive"}
{"smiles": "Cc1cc(-c2nc3c4c5c(sc4[nH]c(=O)n3n2)CCC5)c(C)o1", "IC50": "inactive"}
{"smiles": "COc1cc(SC#N)ccc1N=Cc1c(C)[nH]n(-c2ccc(C)cc2C)c1=O", "IC50": "inactive"}
{"smiles": "COc1ccc(NC2CCCN(C(=O)CCn3cccn3)C2)cc1", "note": "(centres undefined)", "IC50": "5.33 µM (active)"}
{"smiles": "N#C/C(=C\\c1ccc(O)c(O)c1)C(=O)NCc1ccccc1", "IC50": "7.7 µM (active)"}
{"smiles": "COc1cc(-c2csc(C)n2)ccc1O", "IC50": "3.58 µM (active)"}
{"smiles": "O=C(O)CC(C(=O)O)n1nc(-c2ccccc2)cc1-c1ccccc1", "note": "(centres undefined)", "IC50": "inactive"}
{"smiles": "CCN(C(=O)CN1CCN(c2ccc(O)cc2)CC1)c1c(N)n(Cc2ccccc2)c(=O)[nH]c1=O", "IC50": "4.79 µM (active)"}
{"smiles": "C/C(CC(=O)Nc1ccc(N(C)C)cc1)=N\\NC(=O)c1cnccn1", "IC50": "3.36 µM (active)"}
{"smiles": "O=C(Cc1nnc(NC(=O)c2ccccc2)s1)N/N=C\\c1ccc(O)c(O)c1", "IC50": "1.55 µM (active)"}
{"smiles": "O=C(NC1CCCC1)C(c1ccc(F)cc1)N(Cc1ccc(F)cc1)C(=O)c1ccn[nH]1", "note": "(centres undefined)", "IC50": "inactive"}
{"smiles": "CCOC(=O)c1[nH]nc(-c2cc(CC)c(O)cc2O)c1-c1cscn1", "IC50": "7.84 µM (active)"}
{"smiles": "O=c1cc(CN2CCN(Cc3ccc(F)cc3)C(CCO)C2)[nH]c2ccccc12", "note": "(centres undefined)", "IC50": "inactive"}
{"smiles": "CC(=O)Nc1ccc(S(=O)(=O)Nc2nc3ccccc3nc2Nc2ccc(N)cc2)cc1", "IC50": "5.8 µM (active)"}
{"smiles": "O=C(O)Cc1c[nH]c2cccc(O)c12", "IC50": "34.4 µM (active)"}
{"smiles": "CCN(CC)c1ccc(/C=C2\\C(=O)N(c3nnc(C)c(=O)[nH]3)N=C2C)cc1", "IC50": "inactive"}
{"smiles": "COc1c(O)ccc2c1CN1CCc3cc4c(cc3C1C2)OCO4", "note": "(centres undefined)", "IC50": "inactive"}
{"smiles": "CC(C)(C)n1nnnc1C(c1ccncc1)N1CCN(c2ccc(O)cc2)CC1", "note": "(centres undefined)", "IC50": "6.75 µM (active)"}
{"smiles": "Oc1ccc2ccccc2c1N=Nc1ccccc1F", "IC50": "7.8 µM (active)"}
{"smiles": "CCC1CCCCN1S(=O)(=O)c1ccc(NC(=O)c2nc(S(C)(=O)=O)ncc2Cl)cc1", "note": "(centres undefined)", "IC50": "inactive"}
{"smiles": "O=C(CCn1cnc2ccccc21)N/N=C/c1ccc(O)cc1", "IC50": "7.9 µM (active)"}
{"smiles": "COCCN=C1Sc2nc3c(C)cccc3cc2CN1Cc1ccco1", "IC50": "13.7 µM (active)"}
{"smiles": "Nc1c(O)cccc1C(=O)O", "IC50": "7.18 µM (active)"}
{"smiles": "C=CCOc1ccc(C2NC(=S)NC(c3ccccc3)=C2C(C)=O)cc1OC", "note": "(centres undefined)", "IC50": "inactive"}
{"smiles": "O=C1c2c(O)cc(O)cc2O[C@H](c2ccc(O)c(O)c2)[C@H]1O", "IC50": "5.9 µM (active)"}
{"smiles": "COC(=O)/C=C/c1ccc(OC(=O)OC)c(OC(=O)OC)c1", "IC50": "8.79 µM (active)"}
{"smiles": "C=CCNC(=S)Nc1ccc(N(C)C)cc1", "IC50": "1.99 µM (active)"}
{"smiles": "CSc1nc(Cl)cc(Nc2ccc(O)cc2)n1", "IC50": "11.3 µM (active)"}
{"smiles": "COc1ccc(C2CC(=O)C(C(c3ccc(O)cc3)C3C(=O)CC(c4ccc(OC)cc4)CC3=O)C(=O)C2)cc1", "note": "(centres undefined)", "IC50": "inactive"}
{"smiles": "CNC(=S)Nc1ccc(Nc2ccccc2)cc1", "IC50": "4.39 µM (active)"}
{"smiles": "O=C(NCc1ccccc1)c1onc(CSc2ccc(F)cc2)c1C(=O)NCCCN1CCOCC1", "IC50": "inactive"}
{"smiles": "Oc1ccc(N2CCN(C(=S)NCCc3ccccc3)CC2)cc1", "IC50": "3.15 µM (active)"}
{"smiles": "Cc1nc(N)sc1N=Nc1c(C)n(C)n(-c2ccccc2)c1=O", "IC50": "10.3 µM (active)"}
{"smiles": "O=C(CCSc1ccc(Cl)cc1)N1CCN(c2ccc(O)cc2)CC1", "IC50": "7.46 µM (active)"}
{"smiles": "Oc1ccc(N2CCN(C(c3ccccn3)c3nnnn3C3CCCC3)CC2)cc1", "note": "(centres undefined)", "IC50": "3.68 µM (active)"}
{"smiles": "CCCC(=O)O[C@]1(C(=O)CO)CC[C@H]2[C@@H]3CCC4=CC(=O)CC[C@]4(C)[C@H]3[C@@H](O)C[C@@]21C", "IC50": "inactive"}
{"smiles": "Cc1cccc(-n2c3nc(=O)[nH]c(=O)c-3cc3cc([N+](=O)[O-])ccc32)c1", "IC50": "inactive"}
{"smiles": "C[C@H](CCC(=O)O)[C@H]1CC[C@H]2[C@@H]3CC[C@@H]4C[C@H](O)CC[C@]4(C)[C@H]3CC[C@]12C", "IC50": "inactive"}
{"smiles": "O=C(/C=C/c1ccco1)NCC1OCCc2ccccc21", "note": "(centres undefined)", "IC50": "inactive"}
{"smiles": "C=CCn1c(CNc2ccccc2)nnc1SCC(=O)N/N=C/c1ccc(O)cc1O", "IC50": "4.22 µM (active)"}
{"smiles": "O=C(COC(=O)CSc1ccc([N+](=O)[O-])cc1)NCCc1ccccc1", "IC50": "inactive"}
{"smiles": "Oc1cnn(-c2ccccc2)c1", "IC50": "7.63 µM (active)"}
{"smiles": "O=C(Nc1nnc(COc2ccccc2)s1)C1CCN(S(=O)(=O)c2ccc(Cl)cc2)CC1", "IC50": "inactive"}
{"smiles": "Cc1[nH]nc(Nc2ccc(O)cc2)c1[N+](=O)[O-]", "IC50": "3.93 µM (active)"}
{"smiles": "O=S(=O)(c1ccc(NC(=S)N2CCN(c3ccc(O)cc3)CC2)cc1)N1CCOCC1", "IC50": "4.49 µM (active)"}
{"smiles": "COC(=O)/C=C/C(=O)Nc1ccc(O)c(Cl)c1", "IC50": "6.19 µM (active)"}
{"smiles": "CCCOCC1CC(CCc2nc(=S)[nH][nH]2)C(=O)O1", "note": "(centres undefined)", "IC50": "inactive"}
{"smiles": "CSS(=O)(=O)c1cccc2cccnc12", "IC50": "inactive"}
{"smiles": "CCC(C)N(C(=O)COC(=O)/C=C/c1ccc(O)c(OC)c1)C1CCS(=O)(=O)C1", "note": "(centres undefined)", "IC50": "19 µM (active)"}
{"smiles": "O=C1NC(=S)S/C1=C/c1ccc(N2CCOCC2)o1", "IC50": "18.9 µM (active)"}
{"smiles": "CCOc1cc(/C=C2/NC(=O)N(CC(=O)OC)C2=O)ccc1O", "IC50": "5.19 µM (active)"}
{"smiles": "CN(C)c1ccc(N/C=C/C(=O)c2ccccc2)cc1", "IC50": "3.25 µM (active)"}
{"smiles": "O=C(Nc1ccc2c(c1)C(=O)OC2)c1ccc(C(F)(F)F)cc1", "IC50": "inactive"}
{"smiles": "Oc1ccc(/C=N/Nc2nccnc2Cl)c(O)c1", "IC50": "11.8 µM (active)"}
{"smiles": "Cc1ccc(C)c(-n2c3nc(=O)[nH]c(=O)c-3cc3cc([N+](=O)[O-])ccc32)c1", "IC50": "inactive"}
{"smiles": "CCOC(CNC(=O)C1CCN(S(=O)(=O)c2ccc3nc4c(c(C(=O)O)c3c2)CCCCC4)CC1)OCC", "IC50": "inactive"}
{"smiles": "CCOC(=O)CN1C(=O)CC(c2ccc([N+](=O)[O-])cc2)C1=O", "note": "(centres undefined)", "IC50": "inactive"}
{"smiles": "COc1cc(/C=C2\\SC(=S)N(NC(=O)c3cccnc3)C2=O)ccc1O", "IC50": "6.17 µM (active)"}
